B1: unnamed (peptide)
chain: NSMRPPLLIPAATTK

These binders were tested against AgAbp1 (assay: SPOT peptide array binding signal intensity (averaged, normalized) (arbitrary units (background-subtracted, floor 0; scale differs between SH3 domains)); higher = stronger binding of the SH3 domain to the peptide).
Method in brief: (§1)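 GST-fused SH3 domains, from four yeast species, were produced in E. coli BL21(DE3) and captured on glutathione Sepharose. Membranes of cellulose carrying synthetic 15-mer peptides, in which cysteines had been replaced by serines, were exposed to each domain at 10 μg/ml overnight at 4°C in TBS-based blocking buffer. After anti-GST antibody, an HRP anti-mouse secondary and luminol, spots were imaged and quantified using Genespotter. Binding signal is normalized and background-subtracted spot intensity, averaged over replicates, in arbitrary units that differ between domains.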
With B1 the “SPOT peptide array binding signal intensity” value was 0.5.

These binders were tested against AgBbc1 in the same assay as above.
Method in brief: as §1
For B1, the “SPOT peptide array binding signal intensity” value was 13.5.

Each binder was assayed against AgBem1-D1 in the same assay as above.
Method in brief: as §1
For B1, the “SPOT peptide array binding signal intensity” value was 450.

Each binder was assayed against AgBzz1-D1 in the same assay as above.
Method in brief: as §1
For B1, the “SPOT peptide array binding signal intensity” value was 19.

What follows are binders tested against AgBzz1-D2 in the same assay as above.
Method in brief: as §1
For B1, the “SPOT peptide array binding signal intensity” value was 16.5.

These binders were tested against AgCyk3 in the same assay as above.
Method in brief: as §1
B1 was tested, and the “SPOT peptide array binding signal intensity” value was 1.

Each binder was assayed against AgFus1 in the same assay as above.
Method in brief: as §1
With B1 the “SPOT peptide array binding signal intensity” value was 384.

What follows are binders tested against AgHof1 in the same assay as above.
Method in brief: as §1
In the case of B1, the “SPOT peptide array binding signal intensity” value is reported as 20.5.

Each binder was assayed against AgHse1 in the same assay as above.
Method in brief: as §1
For B1, the “SPOT peptide array binding signal intensity” value was 210.

What follows are binders tested against AgLsb1 in the same assay as above.
Method in brief: as §1
In the case of B1, the “SPOT peptide array binding signal intensity” value is reported as 128.

Each binder was assayed against AgLsb4 in the same assay as above.
Method in brief: as §1
In the case of B1, the “SPOT peptide array binding signal intensity” value is reported as 12.

What follows are binders tested against AgMyo5 in the same assay as above.
Method in brief: as §1
For B1, the “SPOT peptide array binding signal intensity” value was 15.

Each binder was assayed against AgNbp2 in the same assay as above.
Method in brief: as §1
With B1 the “SPOT peptide array binding signal intensity” value was 114.

The binders below were run against AgRvs167 in the same assay as above.
Method in brief: as §1
In the case of B1, the “SPOT peptide array binding signal intensity” value is reported as 2.33.

Each binder was assayed against AgSho1 in the same assay as above.
Method in brief: as §1
With B1 the “SPOT peptide array binding signal intensity” value was 390.

Each binder was assayed against AgSla1-D1-D2 in the same assay as above.
Method in brief: as §1
In the case of B1, the “SPOT peptide array binding signal intensity” value is reported as 4.

The binders below were run against AgSla1-D3 in the same assay as above.
Method in brief: as §1
For B1, the “SPOT peptide array binding signal intensity” value was 1.75.

The binders below were run against CaAbp1-D1 in the same assay as above.
Method in brief: as §1
With B1 the “SPOT peptide array binding signal intensity” value was 63.5.

These binders were tested against CaAbp1-D2 in the same assay as above.
Method in brief: as §1
B1 was tested, and the “SPOT peptide array binding signal intensity” value was 121.

The binders below were run against CaBbc1 in the same assay as above.
Method in brief: as §1
In the case of B1, the “SPOT peptide array binding signal intensity” value is reported as 47.2.

Each binder was assayed against CaBem1-D1 in the same assay as above.
Method in brief: as §1
B1 was tested, and the “SPOT peptide array binding signal intensity” value was 378.

The binders below were run against CaBzz1-D1 in the same assay as above.
Method in brief: as §1
For B1, the “SPOT peptide array binding signal intensity” value was 190.

The binders below were run against CaBzz1-D2 in the same assay as above.
Method in brief: as §1
B1 was tested, and the “SPOT peptide array binding signal intensity” value was 111.

Each binder was assayed against CaCyk3 in the same assay as above.
Method in brief: as §1
In the case of B1, the “SPOT peptide array binding signal intensity” value is reported as 5.5.

Each binder was assayed against CaFus1 in the same assay as above.
Method in brief: as §1
With B1 the “SPOT peptide array binding signal intensity” value was 1550.

These binders were tested against CaHof1 in the same assay as above.
Method in brief: as §1
For B1, the “SPOT peptide array binding signal intensity” value was 0.5.

The binders below were run against CaHse1 in the same assay as above.
Method in brief: as §1
In the case of B1, the “SPOT peptide array binding signal intensity” value is reported as 103.

These binders were tested against CaLsb1 in the same assay as above.
Method in brief: as §1
B1 was tested, and the “SPOT peptide array binding signal intensity” value was 13.2.

These binders were tested against CaLsb4 in the same assay as above.
Method in brief: as §1
B1 was tested, and the “SPOT peptide array binding signal intensity” value was 516.

The binders below were run against CaMyo5 in the same assay as above.
Method in brief: as §1
For B1, the “SPOT peptide array binding signal intensity” value was 133.

The binders below were run against CaNbp2 in the same assay as above.
Method in brief: as §1
In the case of B1, the “SPOT peptide array binding signal intensity” value is reported as 291.

Each binder was assayed against CaRvs167 in the same assay as above.
Method in brief: as §1
In the case of B1, the “SPOT peptide array binding signal intensity” value is reported as 83.8.

These binders were tested against CaRvs167-3 in the same assay as above.
Method in brief: as §1
For B1, the “SPOT peptide array binding signal intensity” value was 3.75.

What follows are binders tested against CaSho1 in the same assay as above.
Method in brief: as §1
For B1, the “SPOT peptide array binding signal intensity” value was 1320.

What follows are binders tested against CaSla1-D1-D2 in the same assay as above.
Method in brief: as §1
In the case of B1, the “SPOT peptide array binding signal intensity” value is reported as 244.

Each binder was assayed against CaSla1-D3 in the same assay as above.
Method in brief: as §1
B1 was tested, and the “SPOT peptide array binding signal intensity” value was 317.

Each binder was assayed against ScAbp1 in the same assay as above.
Method in brief: as §1
B1 was tested, and the “SPOT peptide array binding signal intensity” value was 4.

The binders below were run against ScBbc1 in the same assay as above.
Method in brief: as §1
In the case of B1, the “SPOT peptide array binding signal intensity” value is reported as 1.5.

What follows are binders tested against ScBem1-D1 in the same assay as above.
Method in brief: as §1
B1 was tested, and the “SPOT peptide array binding signal intensity” value was no more than 0.

These binders were tested against ScBzz1-D1 in the same assay as above.
Method in brief: as §1
In the case of B1, the “SPOT peptide array binding signal intensity” value is reported as 7.5.

These binders were tested against ScBzz1-D2 in the same assay as above.
Method in brief: as §1
In the case of B1, the “SPOT peptide array binding signal intensity” value is reported as 19.5.

What follows are binders tested against ScCyk3 in the same assay as above.
Method in brief: as §1
In the case of B1, the “SPOT peptide array binding signal intensity” value is reported as 6.

Each binder was assayed against ScFus1 in the same assay as above.
Method in brief: as §1
In the case of B1, the “SPOT peptide array binding signal intensity” value is reported as 508.

These binders were tested against ScHof1 in the same assay as above.
Method in brief: as §1
In the case of B1, the “SPOT peptide array binding signal intensity” value is reported as no more than 0.

Each binder was assayed against ScHse1 in the same assay as above.
Method in brief: as §1
In the case of B1, the “SPOT peptide array binding signal intensity” value is reported as 160.

Each binder was assayed against ScLsb1 in the same assay as above.
Method in brief: as §1
In the case of B1, the “SPOT peptide array binding signal intensity” value is reported as 232.

What follows are binders tested against ScLsb2 in the same assay as above.
Method in brief: as §1
With B1 the “SPOT peptide array binding signal intensity” value was 1.

The binders below were run against ScLsb3 in the same assay as above.
Method in brief: as §1
With B1 the “SPOT peptide array binding signal intensity” value was 303.

What follows are binders tested against ScLsb4 in the same assay as above.
Method in brief: as §1
In the case of B1, the “SPOT peptide array binding signal intensity” value is reported as 208.

What follows are binders tested against ScMyo3 in the same assay as above.
Method in brief: as §1
With B1 the “SPOT peptide array binding signal intensity” value was 47.5.

Each binder was assayed against ScMyo5 in the same assay as above.
Method in brief: as §1
For B1, the “SPOT peptide array binding signal intensity” value was 8.5.

The binders below were run against ScNbp2 in the same assay as above.
Method in brief: as §1
With B1 the “SPOT peptide array binding signal intensity” value was 150.

The binders below were run against ScPex13 in the same assay as above.
Method in brief: as §1
B1 was tested, and the “SPOT peptide array binding signal intensity” value was 222.

What follows are binders tested against ScRvs167 in the same assay as above.
Method in brief: as §1
B1 was tested, and the “SPOT peptide array binding signal intensity” value was 53.7.

The binders below were run against ScSho1 in the same assay as above.
Method in brief: as §1
For B1, the “SPOT peptide array binding signal intensity” value was 562.

These binders were tested against ScSla1-D1-D2 in the same assay as above.
Method in brief: as §1
In the case of B1, the “SPOT peptide array binding signal intensity” value is reported as 266.

What follows are binders tested against ScSla1-D3 in the same assay as above.
Method in brief: as §1
With B1 the “SPOT peptide array binding signal intensity” value was 430.

Each binder was assayed against SpAbp1-D1 in the same assay as above.
Method in brief: as §1
With B1 the “SPOT peptide array binding signal intensity” value was 27.

Each binder was assayed against SpBbc1 in the same assay as above.
Method in brief: as §1
B1 was tested, and the “SPOT peptide array binding signal intensity” value was 2.75.

Each binder was assayed against SpBzz1-D1 in the same assay as above.
Method in brief: as §1
B1 was tested, and the “SPOT peptide array binding signal intensity” value was 273.

What follows are binders tested against SpBzz1-D2 in the same assay as above.
Method in brief: as §1
B1 was tested, and the “SPOT peptide array binding signal intensity” value was 53.8.

What follows are binders tested against SpCyk3 in the same assay as above.
Method in brief: as §1
In the case of B1, the “SPOT peptide array binding signal intensity” value is reported as 3.

These binders were tested against SpHof1 in the same assay as above.
Method in brief: as §1
For B1, the “SPOT peptide array binding signal intensity” value was 36.

What follows are binders tested against SpHof1-2 in the same assay as above.
Method in brief: as §1
With B1 the “SPOT peptide array binding signal intensity” value was 31.8.

The binders below were run against SpHof1-3 in the same assay as above.
Method in brief: as §1
With B1 the “SPOT peptide array binding signal intensity” value was 41.

Each binder was assayed against SpHse1 in the same assay as above.
Method in brief: as §1
With B1 the “SPOT peptide array binding signal intensity” value was 444.

Each binder was assayed against SpLsb1 in the same assay as above.
Method in brief: as §1
For B1, the “SPOT peptide array binding signal intensity” value was 34.2.

The binders below were run against SpLsb4 in the same assay as above.
Method in brief: as §1
For B1, the “SPOT peptide array binding signal intensity” value was 761.

What follows are binders tested against SpMyo1 in the same assay as above.
Method in brief: as §1
B1 was tested, and the “SPOT peptide array binding signal intensity” value was 56.2.

These binders were tested against SpNbp2 in the same assay as above.
Method in brief: as §1
For B1, the “SPOT peptide array binding signal intensity” value was 116.

Each binder was assayed against SpPex13 in the same assay as above.
Method in brief: as §1
For B1, the “SPOT peptide array binding signal intensity” value was 37.

What follows are binders tested against SpRvs167 in the same assay as above.
Method in brief: as §1
With B1 the “SPOT peptide array binding signal intensity” value was 68.2.

These binders were tested against SpSla1-D1-D2 in the same assay as above.
Method in brief: as §1
B1 was tested, and the “SPOT peptide array binding signal intensity” value was no more than 0.

Each binder was assayed against SpSla1-D3 in the same assay as above.
Method in brief: as §1
B1 was tested, and the “SPOT peptide array binding signal intensity” value was 200.

Source: the supplement of paper PMC4466140
